# In the library only some 18% were active in any assay of this set; here they are far more common.
# TDP1 block – TDP1 (human) enzyme inhibition. Q9NUW8. 350,000 compounds, 0.28% hits. AID 485290. recombinant TDP1, AlphaScreen DNA substrate cleavage. Potency, µM (titrated, usually from 130 µM), for the others: at the top dose activity change, negative = inhibition, hits mostly inhibitors; note: potency is the fitted concentration of half-maximal effect; % is set by controls: 0 for no effect and ±100 for the full control effect; nearly all actives have a fitted effect of over 40% in size
# Target sequence (Q9NUW8 whole entry, looked up): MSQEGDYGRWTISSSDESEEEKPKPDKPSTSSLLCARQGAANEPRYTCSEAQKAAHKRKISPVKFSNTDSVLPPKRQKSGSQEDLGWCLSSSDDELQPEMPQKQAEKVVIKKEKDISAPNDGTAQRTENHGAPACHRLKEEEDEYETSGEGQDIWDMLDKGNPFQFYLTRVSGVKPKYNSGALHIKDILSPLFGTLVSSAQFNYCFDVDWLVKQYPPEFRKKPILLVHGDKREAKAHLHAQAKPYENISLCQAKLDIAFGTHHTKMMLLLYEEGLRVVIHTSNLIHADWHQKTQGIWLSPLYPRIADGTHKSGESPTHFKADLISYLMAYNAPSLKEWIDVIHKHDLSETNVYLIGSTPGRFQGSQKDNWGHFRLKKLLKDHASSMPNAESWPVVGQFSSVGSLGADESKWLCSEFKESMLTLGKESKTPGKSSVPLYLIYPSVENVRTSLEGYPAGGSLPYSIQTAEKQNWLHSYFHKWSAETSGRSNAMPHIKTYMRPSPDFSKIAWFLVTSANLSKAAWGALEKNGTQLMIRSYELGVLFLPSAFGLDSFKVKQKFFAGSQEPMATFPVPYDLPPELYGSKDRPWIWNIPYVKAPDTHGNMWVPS
#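 Recombinant E. coli-expressed Tdp1 (1 nM) preincubated with compound 15 min at RT, then 5'-biotin/3'-phosphotyrosine-FITC DNA substrate (15 nM) added for 5 min. AlphaScreen beads (10 ug/ml) added, 10 min RT; tyrosine-FITC cleavage read as signal loss.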
# DT40 TDP1 CPT – growth inhibition of DT40 Tdp1-/-;hTDP1 cells with camptothecin (screen for TDP1 inhibitors) | chicken DT40 Tdp1-/-;hTDP1 cells + 20 nM CPT, ATP luminescence, 48 h | Potency, µM (highest dose often 46.2 µM), for the others: at the top dose activity change, negative = growth inhibition, hits mostly inhibitors | 420,000 compounds, 12% hits | AID 686979; note: potency is the fitted concentration of half-maximal effect; % is set by controls: 0 for no effect and ±100 for the full control effect; nearly all actives have a fitted effect of over 55% in size
#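 Chicken DT40 Tdp1-/- cells complemented with human TDP1, 400 cells/well, exposed to compounds plus 20 nM camptothecin for at least 48 h at 37 C; viability read as ATP content by CellTiter-Glo luminescence.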
# TDP1 cell noCPT – qHTS for Inhibitors of human tyrosyl-DNA phosphodiesterase 1 (TDP1): qHTS in cells in absence of CPT; DT40 Tdp1-/- hTDP1 cells, no CPT, ATP luminescence, 48 h; Potency, µM (top dose mostly 46.2 µM), for inactives: at the highest dose activity change, negative = growth inhibition, usual class: inhibitors; 420,000 compounds, 15% hits; AID 686978, 2013; note: potency is the fitted concentration of half-maximal effect; % is set by controls: 0 for no effect and ±100 for the full control effect; nearly all actives have a fitted effect of over 55% in size
#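 Luminescent ATP content (CellTiter-Glo) served as the growth readout. Knockout chicken DT40 cells expressing human TDP1 were exposed to compounds without camptothecin for a minimum 48 hr at 37 °C.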
# IL1B secr inh – inflammasome signaling inhibition, IL-1 beta readout; THP-1 LPS/ATP IL-1B secretion, AlphaLISA, 16 h; stronger effect = lower value; activity change, % at 57.5 µM; 360,000 compounds, 4.7% hits; in the data active = activity change below about -50%; inconclusive = mostly about -30% to -49%; note: % is set by controls: 0 for no effect and ±100 for the full control effect
#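 Secreted IL-1B measured by AlphaLISA bead assay after 16 h compound exposure of THP-1 cells; compounds (final up to 57.5 uM) added 1 h before LPS (250 ng/mL) and ATP (1.25 mM) stimulation; lower signal means less secretion.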
# TGFb SMAD3 inh – blocks TGF-b signaling; HepG2 CAGA-GFP TGF-b/SMAD3 reporter, GFP fluorescence, 18 h; TGF-beta stimulated, 500 pg/mL final; Potency, µM (series often up to 46.1 µM), inactives show at the highest dose activity, negative = inhibition, usual class: inhibitors; 410,000 compounds, 1.2% hits; AID 588855; note: potency is the fitted concentration of half-maximal effect; % is set by controls: 0 for no effect and ±100 for the full control effect; nearly all actives have a fitted effect of over 65% in size
#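 Using HEPG2 CAGA-GFP reporter cells at 1000 cells/well, we pinned test compounds, stimulated with recombinant TGF-beta (500 pg/mL final) and measured total well GFP after 18 h.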
# HepG2 viability – counter-screen for TGF-b inhibitors: cytotoxicity in HepG2 cells. Potency, µM (series often up to 46.1 µM), for the others: top-dose activity change, negative = cytotoxicity, usual class: cytotoxic. HepG2 CAGA-GFP viability, ATP luminescence, 18 h. 410,000 compounds, 0.76% hits; note: potency is the fitted concentration of half-maximal effect
#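 HepG2 CAGA-GFP cells (1000/well, DMEM with 1% FBS) received compound, then TGF-beta at 500 pg/mL final, and were incubated 18 hours at 37 degrees C. Viability was read by CellTiter-Glo luminescence. Media-only wells were set as complete cell-killing and DMSO as no toxicity.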
# * hit, by the source's call; i = inactive; ? = inconclusive; · = not tested or not shown; [ ] = another dose, or the depositor's remark. Unless noted, calls come from the whole dose curve; as a rule, active = well fitted curve in the direction sought with a large enough effect; inconclusive = small, poorly fitted or top-dose-only effect, or another doubt; inactive = no such curve, though single readings can be large; an effect the other way counts as inactive or inconclusive.
SMILES,TDP1 block,DT40 TDP1 CPT,TDP1 cell noCPT,IL1B secr inh,TGFb SMAD3 inh,HepG2 viability
COCCn1c(SCc2c(F)cccc2Cl)nc2c1c(=O)[nH]c(=O)n2C,-2.1%,-10.2%,?,20.0,?,-10.2%
O=C(N/N=C/C(Cl)=C/c1ccccc1)c1ccccn1,-2.5%,?,?,-57.3*,4.2%,1.2%
CCOc1ccccc1NC(=S)Nc1ccccc1F,-5.6%,-7.2%,-9.3%,37.8,8.9%,-1.3%
Cc1cccn2c(=O)cc(COc3ccc(NC(=O)C(C)Oc4ccccc4)cc3)nc12 (configuration not stated),-2.7%,?,?,·,-26.5%,-18.2%
CCCCCS(=O)(=O)c1oc(-c2cccs2)nc1S(=O)(=O)c1ccc(C)cc1,1.2%,4.61µM*,3.66µM*,·,7.94µM*,-103.5%
CN(C)CCCN(C(=O)c1ccc([N+](=O)[O-])s1)c1nc2cc3c(cc2s1)OCCO3,8.4%,2.91µM*,3.26µM*,-95.7*,?,-64.4%
CCc1ccccc1NC(=O)COC(=O)c1c(C)nsc1NC,-0.4%,7.31µM*,2.91µM*,14.7,-5.0%,-5.4%
C/C(=N\NS(=O)(=O)c1ccc(Br)cc1)c1ccncc1,8.0%,11.6µM*,?,-77.6*,-2.6%,-0.2%
CCNC(=O)C1(C)CCCN(Cc2cc(-c3ccccc3)n(C)n2)C1 (configuration not stated),·,?,-19.0%,-19.4,38.5%,3.2%
COc1ccc(-n2nnnc2-c2ccc(S(C)(=O)=O)cc2Cl)cc1,·,?,5.17µM*,-0.3,1.0%,-26.2%
CCOC(=O)c1cccc(NC(=O)CC2C(=O)N(c3ccc(OC)cc3)C(=O)N2C2CCCC2)c1 (configuration not stated),8.5%,23.1µM*,23.1µM*,·,?,-29.7%
CCOC(=O)N1CCN(C(=O)C2CCC(=O)N(Cc3ccc(Cl)cc3)C2)CC1 (configuration not stated),2.7%,5.9%,-3.1%,i,?,0.0%
CCOC(=O)c1c(-c2ccc(OC)c(OC)c2)csc1NC(=O)c1ccc(C)cc1,2.1%,-18.2%,-18.3%,·,1.7%,-8.8%
O=C(N/N=C/c1ccc2c(c1)OCO2)c1ccc2c(c1)OCCO2,2.6%,16.4µM*,?,-8.5,-3.2%,-16.2%
CCN(C(=O)CCN1C(=O)/C(=C/c2ccccc2)SC1=S)C1CCS(=O)(=O)C1 (configuration not stated),6.3%,18.4µM*,?,-82.8*,?,-32.8%
COc1cccc(Cn2cnc3c(N)c(C)c(C)cc32)c1,5.9%,-9.3%,-37.6%,4.9,0.5%,19.0%
Cc1ccc(C(=O)NCc2ccc(N3CCN(C)CC3)cc2)cc1C,·,-11.7%,-19.0%,0.0,16.2%,-28.4%
Cc1c(C(=O)N(CC(C)C)c2c(N)n(Cc3ccccc3)c(=O)[nH]c2=O)sc2nc3n(c(=O)c12)CCC3,·,9.6%,12.2%,13.4,-4.1%,-0.7%
C=CCC[C@H](Cc1ccc(F)cc1)C(=O)OC[C@@H]1CCCN1C(=O)[C@@H](CC=C)CC(=O)NCCO,1.3%,?,20.6µM*,5.8,-13.1%,-10.9%
COc1ccc(S(=O)(=O)N(CCO)c2ccccc2CN(C)CC=Cc2ccc(Cl)cc2)cc1,7.1%,·,·,·,·,·
CC(C)C[C@@H](COc1ccccc1)N1CCN(CCc2ccccc2)CCC1=O,·,11.2µM*,20.6µM*,-3.3,?,-21.3%
Cc1cc(Cn2nc(C(=O)NCc3cccc(Br)c3)cc2-c2ccccc2)on1,-3.5%,?,?,-57.6*,?,-21.1%
CSC1=C(C#N)C(CC(C)C)C(C(C)=O)=C(C)N1 (configuration not stated),5.3%,-26.6%,?,33.6,-0.5%,6.6%
Cc1cccn2c(=O)c(/C=C(\C#N)C(=O)NCc3ccco3)c(N3CCCCCC3)nc12,3.7%,?,?,-29.3,?,-30.3%
COc1ccc(S(=O)(=O)N2CCC(Oc3ccc(-n4cnnn4)cc3)CC2)cc1,2.3%,10.3µM*,-24.8%,·,?,-20.3%
SMILES,TDP1 block,DT40 TDP1 CPT,TDP1 cell noCPT,IL1B secr inh,TGFb SMAD3 inh,HepG2 viability
Fc1cccc(F)c1CSc1nc2ccccc2[nH]1,7.0%,-4.3%,-11.5%,4.2,-9.4%,-27.5%
O=S(=O)(c1ccccc1)c1nc(-c2cccs2)oc1NCc1cccnc1,4.0%[56.1 µM],-10.3%,-9.4%,-10.4,8.1%,5.7%
CC(C)CC(N)c1csc(Nc2cc(Oc3ccccc3)ncn2)n1 (configuration not stated),·,23.1µM*,20.6µM*,0.0,?,-58.5%
O=c1c2oc3ccccc3c2ncn1Cc1ccc(Br)cc1,0.0%,-7.8%,-16.5%,·,1.1%,25.5%
CCn1c(=O)n(-c2ccc(Cl)cc2)c(=O)c2c3c(sc21)COC(C)(C)C3,3.4%,-11.6%,-29.9%,5.2,-0.7%,4.7%
O=C(NCc1ccco1)C1Cc2ccccc2CN1S(=O)(=O)c1ccccc1F (configuration not stated),·,18.4µM*,?,?,0.0%,-2.0%
O=C(/C=C/c1ccco1)N1CCc2ccccc21,2.7%,?,?,-26.6,?,-62.7%
Cc1ccc(CN2CCSc3ccc(C(=O)NCc4ccco4)cc32)cc1,7.9%,?,?,?,-15.1%,-2.6%
Cc1ccc(-c2nc3ccccn3c2Nc2ccccc2)o1,3.4%,-20.9%,?,-16.2,0.0%,-0.2%
CCc1ccc(CN(Cc2ccco2)C(=O)c2ccc(OC)cc2)cc1,7.0%,?,23.1µM*,·,0.0%,-48.1%
Cc1[nH]c2ccccc2c1CCNC(=O)c1ccc2c(c1[N+](=O)[O-])C(=O)c1ccccc1C2=O,3.9%,4.61µM*,2.91µM*,-103.4*,?,-33.6%
O=C1NC(=O)c2cc(Nc3ccccc3)c(Nc3ccccc3)cc21,17.4%,?,12.6µM*,·,·,·
CC(=O)Nc1ccccc1OC1=N[S+](=O)([O-])c2ccccc21,0.2%,·,·,·,·,·

# From PubChem
